Screening data as filed in PubChem BioAssay.
This is a sample that favours compounds with a hit; in the whole collection about 1.8% have one here.
p53ts 39C kill: p53ts cell cytotoxicity, nonpermissive temperature; H1299-p53A138V viability at 39C, ATP luminescence, 24 h; 1.5% of 130,000 active; AID 902; Potency, µM (top dose mostly 46.1 µM), for the others: at the top dose activity change, negative = cell killing, actives largely listed as cytotoxic; note: % is set by controls: 0 for no effect and ±100 for the full control effect; nearly all actives have a fitted effect of over 55% in size
p53ts 32C tox: kills p53ts cells at the permissive temperature; H1299-p53A138V at 32C, ATP luminescence viability, 24 h; 0.93% of 130,000 active; Potency, µM (titrated, usually from 46.1 µM), for the others: at the highest dose activity change, negative = cytotoxicity, most hits filed as cytotoxic;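 note: 0% = DMSO and -100% = full killing by reference compound; nearly all actives have a fitted effect of over 55% in size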
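H1299-p53 A138V cells (temperature-sensitive p53) exposed 24 h to up to 46 uM compound at 32C, where p53 is wild-type in conformation. Viability read as ATP luminescence and normalised to DMSO and 100 uM tamoxifen. AC50 fitted with the Hill equation.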
Peg3 imprint: induces erasure of genomic imprints in mouse ES cells. AID 1948. 0.02% of 110,000 active. Potency, µM (doses to about 60.7 µM), for inactives: at the highest dose activity change, positive = activation, actives largely listed as activators. mouse ES Peg3-LacZ reporter, beta-gal luminescence, 40 h
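Each well holds 300 Peg3LacZ-Neo (maternal) female ES cells incubated 40 h at 37C, 5% CO2. LacZ is measured by BetaGlo luminescence, with AC50 and maximum efficacy derived from dose-response curves.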
IkB signaling: inhibitors of IkB signaling in ABC-DLBCL cells; 0.04% of 110,000 active; AID 445; Potency, µM (doses to about 57.1 µM), inactives show top-dose IkBa stabilization activation; ABC-DLBCL IkBa-CBG/CBR dual luciferase ratio, 4 h; response scale: scaled: untreated 0%, proteasome inhibitor 100%; active = well fitted curve in the direction sought with a large enough effect in the signal ratio, not every such curve was filed as active; inconclusive = small, poorly fitted or top-dose-only effect, or a change in a side signal; the % refers to the signal ratio;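 note: the direction sought is a rising ratio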
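Curves were fitted separately to fusion (green), unfused (red) and ratio luminescence, then classed by r2, magnitude and activity. Cells: OCI-Ly3, 4 h compound plus doxycycline at 37C; 10 uM MG-132 defined full response.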
* marks the source's active call; other numbers are inactive results; [ ] = remark or other dose. Unless noted, calls come from the whole dose curve; as a rule, active = well fitted curve in the direction sought with a large enough effect; inconclusive = small, poorly fitted or top-dose-only effect, or another doubt; inactive = no such curve, though single readings can be large; an effect the other way counts as inactive or inconclusive. Potency is the fitted concentration of half-maximal effect.

Screening CCCOC(=O)Nc1ccc(N2CCCCC2)cc1 returned p53ts 39C kill 15.8µM*, p53ts 32C tox 12.6µM*, Peg3 imprint -43.8% and IkB signaling 0.7%.
For CCS(=O)(=O)c1ncc(Cl)c(C(=O)Nc2ccc(S(=O)(=O)N(C)c3ccccc3)cc2)n1 the results were p53ts 39C kill 3.16µM*, p53ts 32C tox inconclusive, Peg3 imprint -41.0%[10.9 µM] and IkB signaling inconclusive.
For CCOC(=O)c1sc(N)c(C(=O)Nc2ccc(C)cc2C)c1C the results were p53ts 39C kill -7.5% and p53ts 32C tox 5.4%.
For COc1ccc2c(c1)Cc1sc(NC(=O)c3cccc(Cl)c3)nc1-2 the results were p53ts 39C kill 25.1µM*, p53ts 32C tox inconclusive, Peg3 imprint 11.1%[10.9 µM] and IkB signaling -1.9%.
`O=C(Nc1nc2c(s1)CCCC2)c1cc(-c2ccc3c(c2)OCO3)nc2ccccc12` gave p53ts 39C kill -6.1%.
CCCCCn1c(=N)c(S(=O)(=O)c2ccccc2)cc2c(=O)n3ccccc3nc21 was read as p53ts 39C kill -0.5%, p53ts 32C tox 0.4%, Peg3 imprint -7.1%[10.9 µM] and IkB signaling 0.0%.
For Brc1ccc(-c2nc(-c3ccccn3)no2)o1 the results were p53ts 39C kill 6.31µM*, p53ts 32C tox 7.94µM*, Peg3 imprint -94.9% and IkB signaling inconclusive.
Screening Cc1cc(=O)n(CC(=O)NCCC(C)C)c2c1c(C)nn2C returned p53ts 39C kill 0.3%, p53ts 32C tox 0.3%, Peg3 imprint -11.5%[10.9 µM] and IkB signaling -0.5%.
O=C(Nc1ccc(N2CCOCC2)cc1)c1ccncc1 was read as p53ts 39C kill 11.1% and p53ts 32C tox -7.5%.
For COc1cccc(-c2cc(C(=O)Nc3cccc(O)c3)no2)c1 the results were p53ts 39C kill 3.16µM*, p53ts 32C tox 2.51µM*, Peg3 imprint -73.5% and IkB signaling inconclusive.
Cc1cc(NCCCn2ccnc2)n2ncc(-c3ccccc3)c2n1 was read as p53ts 39C kill 3.98µM*, p53ts 32C tox 3.16µM*, Peg3 imprint -50.4% and IkB signaling 3.6%.
Cc1ccc(-n2ncc3c(NC4CCCCC4)ncnc32)cc1 was read as p53ts 39C kill 7.94µM*, p53ts 32C tox inconclusive, Peg3 imprint -10.3%[10.9 µM] and IkB signaling inconclusive.
For COc1ccc(-c2cnn(-c3ccccc3)c2N)cc1OC the results were p53ts 39C kill 12.7%, p53ts 32C tox 17.7%, Peg3 imprint -11.6% and IkB signaling inconclusive.
For COc1ccc2cc(C(=O)NCc3ccc4c(c3)CCN4C(=O)c3ccc(C)cc3)[nH]c2c1 the results were p53ts 39C kill 13.1%, p53ts 32C tox 0.2%, Peg3 imprint -8.1%[10.9 µM] and IkB signaling inconclusive.
Screening O=C(NC1CCN(Cc2ccccc2)C1)c1ccc(Cc2nc3ccccc3[nH]2)cc1 (stereo not given) returned p53ts 39C kill -3.4% and p53ts 32C tox -3.7%.
Cc1c(N=c2c(=O)c3ccccc3c2=O)c(=O)n(-c2ccccc2)n1C was read as p53ts 39C kill 12.6µM*, p53ts 32C tox 10µM*, Peg3 imprint -46.7% and IkB signaling inconclusive.
For COc1ccc2c(c1OC)C(=O)N1c3cccc(Cl)c3C(=O)OC21 (stereo not given) the results were p53ts 39C kill 1.5%, p53ts 32C tox 10.6%, Peg3 imprint -2.7% and IkB signaling -1.2%.
For Cc1ccc(CNS(=O)(=O)c2cc(C(=O)Nc3cccc(C(F)(F)F)c3)ccc2F)cc1 the results were p53ts 39C kill 12.6µM*, p53ts 32C tox -18.4%, Peg3 imprint -7.8%[10.9 µM] and IkB signaling inconclusive.
`Cc1ccc(SCc2cn3c(C)csc3n2)cc1` gave p53ts 39C kill 12.6µM*, p53ts 32C tox inconclusive, Peg3 imprint -75.8% and IkB signaling inconclusive.
Screening Cc1cc(=O)[nH]c(S/C=C/c2ccccc2)n1 returned p53ts 39C kill 5.01µM*, p53ts 32C tox 6.31µM*, Peg3 imprint -84.7% and IkB signaling inconclusive.
`CCn1c(CN2CCCCCC2=O)nnc1SCc1cnc(-c2ccccc2)s1` gave p53ts 39C kill -4.0%, p53ts 32C tox 1.6%, Peg3 imprint -20.3% and IkB signaling 2.9%.
CNC(=O)CCCN1C(=O)CCn2nc(-c3cn(C)c4ccccc34)cc21 was read as p53ts 39C kill -14.5%, p53ts 32C tox -0.8%, Peg3 imprint -12.6%[10.9 µM] and IkB signaling 0.6%.
Screening COc1cc(-c2[o+]c3cc(O)cc(O)c3cc2O)cc(O)c1O returned p53ts 39C kill 8.9%[9.22 µM], p53ts 32C tox 3.2%[9.22 µM], Peg3 imprint -12.4%[10.9 µM] and IkB signaling 1.8%[11.4 µM].
O=C(Nc1ccccc1F)c1nc(S(=O)(=O)Cc2ccccc2F)ncc1Cl was read as p53ts 39C kill 3.98µM*, p53ts 32C tox inconclusive, Peg3 imprint -35.6%[10.9 µM] and IkB signaling inconclusive.
CCCCN(CC)CCCNC(=O)CS(=O)(=O)Cc1nc(-c2ccc(C)cc2)oc1C was read as p53ts 39C kill -19.7%, p53ts 32C tox -5.8%, Peg3 imprint -13.2%[10.9 µM] and IkB signaling inconclusive.
Cc1ccc(C(Nc2ccccn2)c2ccc3cccnc3c2O)cc1 (stereo not given) was read as p53ts 39C kill inconclusive, p53ts 32C tox inconclusive, Peg3 imprint -16.5%[10.9 µM] and IkB signaling inconclusive.
CCCC(=O)Nc1ccc(-c2nc3cc(C)c(C)cc3o2)cc1 was read as p53ts 39C kill 5.8%, p53ts 32C tox -6.3%, Peg3 imprint -17.7% and IkB signaling -0.2%.
Screening Cc1ccc(-n2nc3ccc(N)cc3n2)cc1 returned p53ts 39C kill 7.94µM*, p53ts 32C tox 7.94µM*, Peg3 imprint -55.7% and IkB signaling 12.3%.
`COc1ccc(OC)c(S(=O)(=O)Nc2ccc(O)c3ccccc23)c1` gave p53ts 39C kill 10µM*, p53ts 32C tox inconclusive, Peg3 imprint -27.6% and IkB signaling inconclusive.
Cn1nnnc1SCc1ccc(C(=O)Nc2nccs2)cc1 was read as p53ts 39C kill 5.01µM*, p53ts 32C tox inconclusive, Peg3 imprint -39.7% and IkB signaling -1.0%.
`COc1ccc(N2CCN(S(=O)(=O)c3ccc(CC(C)C)cc3)CC2)cc1` gave p53ts 39C kill -29.4%, p53ts 32C tox 5.2%, Peg3 imprint -5.8%[10.9 µM] and IkB signaling inconclusive.
For CCc1ccc(NC(=O)Cn2cc(S(=O)(=O)c3ccc(F)cc3)c(=O)c3cc(OC)ccc32)cc1 the results were p53ts 39C kill 12.6µM*, p53ts 32C tox inconclusive, Peg3 imprint -4.9%[10.9 µM] and IkB signaling 9.5%.
`COc1ccc(O)c(C(=O)CC(=O)c2ccc(F)cc2)c1` gave p53ts 39C kill 6.31µM*, p53ts 32C tox 6.31µM*, Peg3 imprint -92.2% and IkB signaling inconclusive.
For Cc1ccc2c(c1)C(=O)C1(O)CCN(c3ccccc3)C1=N2 (stereo not given) the results were Peg3 imprint -12.0%.
Cc1cccc(OC(C)C(=O)Nc2ncn[nH]2)c1 (stereo not given) was read as p53ts 39C kill 15.4%, p53ts 32C tox 10.3%, Peg3 imprint -6.3%[10.9 µM] and IkB signaling 0.8%.
